This is an account of results in article PMC11062922 (Nature Chemical Biology, 2023).

In assay [1] the test system is AAK1. The arrangement: species or system human, MV4-11 + K-562 + COLO205 + SK-N-BE2 + OVCAR-8. Particulars: read-out: apparent Kd, n = 1.
In assay [2] the test system is BMP2K. The arrangement: species or system human, MV4-11 + K-562 + COLO205 + SK-N-BE2 + OVCAR-8. Particulars: read-out: apparent Kd, n = 1.
Assay [3] relates to CLK1. Also noted: species or system human, MV4-11 + K-562 + COLO205 + SK-N-BE2 + OVCAR-8. As to conditions: read-out: apparent Kd; compound concentrations:100 nM and 1000 nM (sheet 'Samples'); n = 1.
The test system of assay [4] is CLK4. The arrangement: species or system human, MV4-11 + K-562 + COLO205 + SK-N-BE2 + OVCAR-8. Particulars: read-out: apparent Kd, n = 1.
Assay [5] concerns CSNK2A1;CSNK2A3. Also noted: species or system human, MV4-11 + K-562 + COLO205 + SK-N-BE2 + OVCAR-8. Particulars: read-out: apparent Kd, n = 1.
Assay [6] has as its system CSNK2A2. The arrangement: species or system human, MV4-11 + K-562 + COLO205 + SK-N-BE2 + OVCAR-8. Particulars: read-out: apparent Kd, n = 1.
The subject of assay [7] is FLT4. The arrangement: species or system human, MV4-11 + K-562 + COLO205 + SK-N-BE2 + OVCAR-8. As to conditions: read-out: apparent Kd; compound concentrations:100 nM and 1000 nM (sheet 'Samples'); n = 1.
For assay [8], the system named is GAK. The arrangement: species or system human, MV4-11 + K-562 + COLO205 + SK-N-BE2 + OVCAR-8. Particulars: read-out: apparent Kd, n = 1.
The subject of assay [9] is GSK3A. Also noted: species or system human, MV4-11 + K-562 + COLO205 + SK-N-BE2 + OVCAR-8. Particulars: read-out: apparent Kd, n = 1.
The test system of assay [10] is GSK3B. Also noted: species or system human, MV4-11 + K-562 + COLO205 + SK-N-BE2 + OVCAR-8. As to conditions: read-out: apparent Kd, n = 1.
In assay [11] the test system is PAK4. Also noted: species or system human, MV4-11 + K-562 + COLO205 + SK-N-BE2 + OVCAR-8. As to conditions: read-out: apparent Kd, n = 1.
In assay [12] the test system is PKN1. The arrangement: species or system human, MV4-11 + K-562 + COLO205 + SK-N-BE2 + OVCAR-8. As to conditions: read-out: apparent Kd, n = 1.
Assay [13] relates to PKN3. Also noted: species or system human, MV4-11 + K-562 + COLO205 + SK-N-BE2 + OVCAR-8. As to conditions: read-out: apparent Kd; compound concentrations:100 nM and 1000 nM (sheet 'Samples'); n = 1.
For assay [14], the target named is Q6ZSR9 (human, UniProt Q6ZSR9). The arrangement: species or system MV4-11 + K-562 + COLO205 + SK-N-BE2 + OVCAR-8. Particulars: read-out: apparent Kd, n = 1.
Sequence of Q6ZSR9 (Q6ZSR9 whole entry, looked up): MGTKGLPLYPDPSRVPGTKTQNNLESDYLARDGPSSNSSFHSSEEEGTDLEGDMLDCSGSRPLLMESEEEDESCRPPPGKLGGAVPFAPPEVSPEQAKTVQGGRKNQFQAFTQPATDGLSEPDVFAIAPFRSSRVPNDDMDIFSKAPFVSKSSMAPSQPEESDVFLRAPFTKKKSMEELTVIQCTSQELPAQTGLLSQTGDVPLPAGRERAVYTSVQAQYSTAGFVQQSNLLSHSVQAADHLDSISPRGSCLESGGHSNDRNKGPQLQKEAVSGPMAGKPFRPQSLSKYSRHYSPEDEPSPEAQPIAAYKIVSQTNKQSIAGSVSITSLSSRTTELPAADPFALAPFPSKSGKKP
Assay [15] has as its system RET. The arrangement: species or system human, MV4-11 + K-562 + COLO205 + SK-N-BE2 + OVCAR-8. As to conditions: read-out: apparent Kd, n = 1.
Assay [16] has as its system SIK2. The arrangement: species or system human, MV4-11 + K-562 + COLO205 + SK-N-BE2 + OVCAR-8. As to conditions: read-out: apparent Kd, n = 1.
Assay [17] has as its system FLT3. The arrangement: species or system human, MV4-11 + K-562 + COLO205 + SK-N-BE2 + OVCAR-8. Particulars: read-out: apparent Kd, n = 1.
The subject of assay [18] is MELK. Also noted: species or system human, MV4-11 + K-562 + COLO205 + SK-N-BE2 + OVCAR-8. Particulars: read-out: apparent Kd; compound concentrations: 100 nM and 1000 nM (sheet 'Samples'), CATDS: 2.1569826245294601E-2; n = 1.
Assay [19] relates to NUAK1. The arrangement: species or system human, MV4-11 + K-562 + COLO205 + SK-N-BE2 + OVCAR-8. As to conditions: read-out: apparent Kd, n = 1.
Where [20] appears, read: compound concentrations:100 nM and 1000 nM (sheet 'Samples').

The structures appear in SMILES notation. Like-named read-outs stand apart in the source and are kept apart here.

`CS(=O)(=O)CCn1c(=O)c(Oc2ccc(F)cc2F)cc2cnc(NC3CCOCC3)nc21` [RO5027956-000]: the potency estimated from few doses is 968 nM in [1] (setting [20]); 1020 nM in [2] (setting [20]); 1120 nM in assay [3]; 1240 nM in assay [4] (setting [20]); 1100 nM in assay [5] (setting [20]); 1530 nM in assay [6] (setting [20]). In addition, the potency estimated from few doses was 1390 nM in assay [7]; 422 nM in assay [8] (setting [20]); 592 nM in assay [9] (setting [20]); 601 nM in assay [10] (setting [20]); 1270 nM in assay [11] (setting [20]); 1540 nM in assay [12] (setting [20]). In addition, the potency estimated from few doses in [13] was 1230 nM; in assay [14] (setting [20]) it was 932 nM; in assay [15] (setting [20]), 823 nM; in [16] (setting [20]), 1100 nM.

Turning to `Cl.Cl.NC(CNC(=O)c1cc(Br)c(-c2ccnc3[nH]ccc23)s1)c1ccccc1.NC(CNC(=O)c1cc(Br)c(-c2ccnc3[nH]ccc23)s1)c1ccccc1` (centres unmarked) [GSK1322949A], the potency estimated from few doses in [1] (compound concentrations: 100 nM and 1000 nM (sheet 'Samples'), CATDS: 3.1655313708127797E-2) was 1070 nM; in assay [2] (compound concentrations: 100 nM and 1000 nM (sheet 'Samples'), CATDS: 4.4675050363511E-2), 552 nM; in assay [4] (compound concentrations: 100 nM and 1000 nM (sheet 'Samples'), CATDS: 3.1125873030522201E-2), 1120 nM; in assay [12] (compound concentrations: 100 nM and 1000 nM (sheet 'Samples'), CATDS: 2.3359167172179899E-2), 2380 nM; in assay [14] (compound concentrations: 100 nM and 1000 nM (sheet 'Samples'), CATDS: 3.14131871336574E-2), 1090 nM.

Take `CNCC#Cc1c(F)ccc2c1/C(=C/c1[nH]ccc1OC)C(=O)N2.Cl` [RO0281601-001]: the potency estimated from few doses in assay [1] (compound concentrations: 100 nM and 1000 nM (sheet 'Samples'), CATDS: 7.8599709029845199E-2) is 81.9 nM; in assay [2] (compound concentrations: 100 nM and 1000 nM (sheet 'Samples'), CATDS: 0.12287640268831), 36.8 nM; in assay [5] (compound concentrations: 100 nM and 1000 nM (sheet 'Samples'), CATDS: 2.36611103564075E-2), 1450 nM; in assay [6] (compound concentrations: 100 nM and 1000 nM (sheet 'Samples'), CATDS: 2.8196939656964501E-2), 832 nM; in assay [17] (compound concentrations: 100 nM and 1000 nM (sheet 'Samples'), CATDS: 6.9218069305552701E-2), 105 nM; in assay [8] (compound concentrations: 100 nM and 1000 nM (sheet 'Samples'), CATDS: 2.4779459392996701E-2), 1240 nM. In addition, the potency estimated from few doses in assay [9] (compound concentrations: 100 nM and 1000 nM (sheet 'Samples'), CATDS: 3.3017253821498199E-2) is 543 nM; in assay [10] (compound concentrations: 100 nM and 1000 nM (sheet 'Samples'), CATDS: 2.9733635165772199E-2) it was 717 nM; in [18], 2070 nM; in [19] (compound concentrations: 100 nM and 1000 nM (sheet 'Samples'), CATDS: 0.165743265872908) it was 22.7 nM; in assay [11] (compound concentrations: 100 nM and 1000 nM (sheet 'Samples'), CATDS: 2.65611791576283E-2), 993 nM; in assay [14] (compound concentrations: 100 nM and 1000 nM (sheet 'Samples'), CATDS: 7.9611520405697994E-2) it was 79.9 nM. Moreover, the potency estimated from few doses was 625 nM in [15] (compound concentrations: 100 nM and 1000 nM (sheet 'Samples'), CATDS: 3.1274331482211301E-2); 1090 nM in assay [16] (compound concentrations: 100 nM and 1000 nM (sheet 'Samples'), CATDS: 2.5744963506260699E-2).

With `Cc1cccc(Nc2nc(N[C@H]3CCNC3)ncc2C(N)=O)c1.Cl` [GSK2197149A], the potency estimated from few doses is 64.6 nM in assay [1] (setting [20]); 540 nM in assay [2] (setting [20]); 2150 nM in assay [5] (setting [20]); 1070 nM in [17] (setting [20]); 343 nM in assay [8] (setting [20]); 1690 nM in [19] (setting [20]). The potency estimated from few doses in [11] (setting [20]) was 562 nM; in assay [14] (setting [20]) it was 85.6 nM; in assay [16] (setting [20]), 603 nM.
